From PubChem BioAssay
A selection: hits, their analogues and other compounds. The true share with any hit is near 8.7%.
Pf growth 48h: P. falciparum growth inhibition at 48 hours (one generation). hit rate 5.9% among 310,000. Potency, µM (highest dose often 28.7 µM), for the others: top-dose activity change, negative = inhibition, hits mostly inhibitors. P. falciparum luciferase growth in erythrocytes, 48 h
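First compound was added to culture medium, then infected red cells at 0.1% parasitemia and 2% hematocrit (final). After incubation at 37 C under 5% CO2, luciferase detection reagent was dispensed and light output recorded.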
Pf growth 96h: inhibits malaria parasite growth, 96 h | P. falciparum luciferase reporter growth, 96 h | Potency, µM (top dose mostly 28.7 µM), without a hit: top-dose activity change, negative = inhibition, actives largely listed as inhibitors | hit rate 6.9% among 320,000
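96 h incubation, 37 C, 5% CO2, of luciferase-reporter P. falciparum-infected RBCs (2% hematocrit, 0.05% parasitemia final) with test compounds; endpoint luminescence.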
Vaccinia mCherry: inhibitors of vaccinia virus infection (mCherry reporter signal); Vaccinia virus mCherry reporter infection, fluorescence; Potency, µM (titrated, usually from 36.5 µM), for inactives: at the top dose activity change, negative = inhibition, hits mostly inhibitors; AID 720579; hit rate 0.63% among 310,000; calls by dose curve; tested in A549 cells; note: nearly all actives have a fitted effect of over 35% in size
AMA1 RON2 block: AMA1-RON2 (P. falciparum) interaction inhibition. AlphaScreen AMA1-biotinylated RON2 peptide binding. Potency, µM (top dose mostly 58.2 µM), for inactives: at the top dose activity change, negative = inhibition, most hits filed as inhibitors. hit rate 0.2% among 360,000. AID 720542;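 note: 0% = vehicle wells and -100% = peptide control; nearly all actives have a fitted effect of over 45% in size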
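AMA1 (3D7) with his tag at 25 nM final met compounds first, then biotinylated RON2 peptide at 25 nM; detection used donor plus acceptor beads, 10 µg/mL apiece, read by AlphaScreen after 30 min at room temperature.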
Vaccinia Venus: inhibitors of vaccinia virus (Venus reporter) | Vaccinia virus Venus reporter expression, fluorescence | Potency, µM (top dose mostly 36.5 µM), for the others: at the highest dose activity change, negative = inhibition, actives largely listed as inhibitors | hit rate 0.46% among 330,000; calls by dose curve; tested in A549 cells; note: nearly all actives have a fitted effect of over 30% in size
* hit, by the source's call; i = inactive; u = inconclusive; x = not tested or not shown; [ ] = remark or other dose. Unless noted, calls come from the whole dose curve; as a rule, active = well fitted curve in the direction sought with a large enough effect; inconclusive = small, poorly fitted or top-dose-only effect, or another doubt; inactive = no such curve, though single readings can be large; an effect the other way counts as inactive or inconclusive. Unless noted, % is set by controls: 0 for no effect and ±100 for the full control effect; potency is the fitted concentration of half-maximal effect.

SMILES	Pf growth 48h	Pf growth 96h	Vaccinia mCherry	AMA1 RON2 block	Vaccinia Venus
COc1cc2c(NC3CCN(C(C)C)CC3)nc(N3CCCN(C)CC3)nc2cc1OCCOCCN1CCCC1	x	x	u	x	3.55µM*
Cc1ccc(N(CC(=O)Nc2ccc(Cl)cc2)S(=O)(=O)c2cccc3nonc23)cc1	x	x	-16.3%	x	-11.3%
CC(C)Oc1ccc(CNC(=O)c2ccccc2NC(=O)c2nsc3ccccc23)cc1	x	x	i	x	-27.9%
COc1ccccc1/C=N/NC(=O)CN(C1=NS(=O)(=O)c2ccccc21)c1ccccc1	0.8%	0.147µM*	-2.6%	6.3%[11.6 µM]	u
COc1cccc(Nc2nc3ccc(C(=O)c4ccccc4)cc3n3c(C)nnc23)c1	x	x	-21.5%	x	-21.7%
O=C(Nc1cc(Cl)cc(Cl)c1)c1ccc(F)c(S(=O)(=O)N2CCc3ccccc32)c1	x	x	-26.3%	x	-20.8%
COc1cc(S(=O)(=O)Nc2cccc3cn[nH]c23)c(OC)cc1C	10.4µM*	2.94µM*	x	0.0%	x
COc1ccc(OCCNC(=O)c2ccc(C)cc2)cc1	-10.1%	2.94µM*	-3.9%	-1.9%	2.3%
CCC1=NN(C(=O)c2ccc(Br)cc2)C(O)(c2ccc(C)cc2)C1 (stereo not given)	30.6%	-17.2%	i	22.0%	-24.1%
COc1ccc(C2=NN(C(=O)c3ccccc3)C(c3ccc(OC)c(OC)c3)C2)c(OC(C)=O)c1 (stereo not given)	11.7µM*	10.4µM*	x	x	x
COc1ccc(NCc2nnc(SCC(=O)Nc3ccc(OC)cc3)n2C)cc1	-10.6%	1.9%	-22.7%	-11.2%	-12.5%
CCC(C)N(C)Cc1cccc(C2(O)CCN(S(=O)(=O)c3ccc(F)c(C)c3)CC2)c1 (stereo not given)	13.1µM*	u	u	-2.2%	u
Cc1ccc(OCCOC(=O)c2cc(S(=O)(=O)N3CCCCC3)ccc2N2CCOCC2)cc1	u	13.1µM*	-23.4%	4.5%[11.6 µM]	-29.9%
Cc1csc2nc(COc3ccc(NC(=O)COc4ccccc4F)cc3)cc(=O)n12	x	x	-23.1%	x	-27.8%
c1ccc(CN2CCC(CNc3ncnc4ccccc34)C2)cc1 (stereo not given)	x	x	u	-2.0%	-4.8%
O=C(CSc1nc2c([nH]c3ccccc32)c(=O)n1-c1cccc(Cl)c1)NCc1ccccc1	x	x	-6.5%	x	-8.0%
Cc1ccc(N(CC(=O)NCCc2ccccc2)S(=O)(=O)N(C)C)cc1	x	x	-0.1%	x	5.7%
O=C1[C@@H]2Cc3c([nH]c4ccccc34)C(c3cccc(Br)c3)N2C(=O)CN1C1CCN(Cc2ccccc2)CC1 (stereo not given in full)	1.47µM*	u	u	-25.6%	u
CN(CC(=O)Nc1ccccc1Cl)C(=O)COC(=O)/C=C/c1cccc(C(F)(F)F)c1	u	-25.8%	x	2.5%	x
O=C(COc1ccc(F)cc1)Nc1ccc(Cl)c(-c2nc3ccccc3[nH]2)c1	x	x	-10.3%	x	-17.8%
C/C(=N\Nc1nc2ccccc2nc1C)c1ccccc1O	u	1.17µM*	u	70.9%	-17.7%
CN(Cc1ccccc1)CC(O)COc1ccc(CNCc2cccnc2)cc1 (stereo not given)	9.28µM*	8.28µM*	x	13.1%	x
CCn1c2ccccc2c2nnc(SCCCn3c(=O)[nH]c4ccccc43)nc21	7.38µM*	2.33µM*	u	-15.0%	-28.1%
Cc1ccc2c(c1)Oc1ccc(NC(=O)CCCl)cc1C(=O)N2	u	0.294µM*	u	11.3%	u
COc1ccc(NC(=O)c2cnc3cc(C)ccn3c2=O)c(OC)c1	x	x	-11.8%	x	-2.5%
SMILES	Pf growth 48h	Pf growth 96h	Vaccinia mCherry	AMA1 RON2 block	Vaccinia Venus
CNC(=O)c1c(NC(=O)c2nc(SCc3ccc(C)cc3)ncc2Cl)sc2c1CCCC2	x	x	-0.5%	x	5.4%
CC(=O)c1ccc(C(=O)NC2CCCN(Cc3ccccc3F)C2)cc1 (stereo not given)	-10.9%	5.86µM*	x	17.1%	x
CCC(Sc1nnc(C)n2c1cc1occc12)C(=O)Nc1ccccc1OC (stereo not given)	x	x	-4.1%	x	-0.6%
O=C(C#Cc1ccccc1)c1ccco1	-29.8%	-17.1%	10µM*	-5.1%	12.6µM*
COc1cc(CN2CCCC(N3CCN(c4ccccc4C)CC3)C2)ccc1O (stereo not given)	8.28µM*	55.1%	-17.6%	-13.5%	u
COc1ccc(CCNC(=O)CCc2cn(Cc3ccc(C)cc3)c3ccccc23)cc1OC	x	x	-8.3%	x	-9.3%
CCOC(=O)c1ccccc1NC(=O)N1CCn2c(C)ccc2C1CC (stereo not given)	0.0%	x	x	-0.8%	-4.8%
CC(NC(=O)/C=C/c1ccco1)c1nc2ccccc2n1Cc1c(Cl)cccc1Cl (stereo not given)	u	u	-22.9%	9.2%[2.32 µM]	-16.5%
Cc1nonc1C(=O)N/N=C/c1cccc(O)c1	-14.9%	2.08µM*	-9.3%	6.1%	-4.7%
Cc1ccc(NC(=O)/C(=C\c2ccc([N+](=O)[O-])cc2)NC(=O)c2ccccc2)cc1	u	5.22µM*	-28.0%	5.9%	-25.9%
CC(=O)c1ccc(-c2ccc3c4c(ccc3c2)OC(CNC(=O)C(C)N2CCOCC2)C4)s1 (stereo not given)	x	x	-17.5%	x	-18.0%
Cc1cnc(-n2ncc(C(=O)NCC3COCCO3)c2C2CC2)nc1-c1cccs1 (stereo not given)	x	x	-18.0%	x	-8.0%
CC(C)Cn1c(-c2cc([N+](=O)[O-])ccc2Cl)nc2c1c(=O)[nH]c(=O)n2Cc1ccccc1	5.22µM*	2.62µM*	-25.3%	0.9%	-12.0%
C=CCOc1ccc(CNc2ccc3[nH]c(=O)[nH]c3c2)cc1OC	-2.7%	-109.1%	-12.6%	-20.7%	3.3%
CCCCn1c(N)c(C(=O)OCC2CCCO2)c2nc3ccccc3nc21 (stereo not given)	9.28µM*	17.8%	u	18.2%	-19.1%
CN1CCC(NC(=O)c2cc(-c3cccc(Br)c3)nc3ccccc23)CC1	13.1µM*	-10.7%	-1.1%	-11.8%	-20.9%
COc1ccccc1N1CCN(Cc2cnc(-c3ccccc3)[nH]2)CC1	-14.6%	u	-12.7%	-13.8%	3.0%
O=C(OCc1ccc([N+](=O)[O-])cc1)c1cc(S(=O)(=O)N2CCCCC2)ccc1N1CCOCC1	u	10.4µM*	-15.6%	-0.3%	-13.5%
O=C(Cc1ccc2ccccc2c1)NO	x	x	-9.8%	x	-9.1%
CCN(CC)CCSc1nnc2c3cc(F)ccc3n(Cc3ccccc3)c2n1	x	4.6%	-2.9%	-18.2%	u
Cc1nn(C(=O)c2cccc(Cl)c2)c(C)c1S(=O)(=O)N1CCOCC1	x	x	-11.0%	x	-9.1%
CNC[C@H](Cc1ccccc1)NC[C@@H](Cc1cccc2ccccc12)NCCc1ccc(C)cc1	2.62µM*	2.94µM*	u	55.2%	14.1µM*
Cc1nc2cccnc2n1C1CCN(C(=O)Nc2ccccc2C(F)(F)F)CC1	x	x	-1.8%	x	-1.1%
CCCCCn1c(=O)[nH]c2cc(C(=O)NCCN3CCCCC3C)ccc2c1=O (stereo not given)	11.7µM*	u	-11.3%	10.3%	-7.6%
C/C(=C\C(=S)Nc1ccccc1)Nc1ccc2ccccc2c1	9.28µM*	u	-13.6%	2.9%	5.7%
Cc1c(C(=O)Nc2ccc(F)c(F)c2)oc2ccc(S(=O)(=O)N3CCCCC3)cc12	13.1µM*	x	u	4.5%	u
Cc1ccc(N(C)C2=NC(=O)CS2)cc1Cl	2.08µM*	u	-21.3%	7.7%	-11.0%
